From the supplement of paper PMC8728848 come the findings set out here.

Common to all, as to assay: glycan array binding signal (z-score within array); higher = stronger binding
Details in all cases: glycan notation: IUPAC condensed, linker removed

Experiment [1] has as its target GlcNAc(a1-4)Gal(b1-4)GlcNAc(b1-3)Gal(b1-4)[Fuc(a1-3)]GlcNAc(b1-3)Gal(b1-4)[Fuc(a1-3)]GlcNAc. The method, boiled down: (§1)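 The Consortium for Functional Glycomics database supplied 3228 glycan arrays, of which those lacking an available protein sequence were dropped. The binding signal, a within-array Z-score, was averaged across arrays of the same protein sequence and across linkers. Negative scores can be read as non-binding.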

Experiment [2] concerns the target GlcNAc(b1-2)[GlcNAc(b1-6)]Man(a1-6)[GlcNAc(b1-2)Man(a1-3)]Man(b1-4)GlcNAc(b1-4)GlcNAc. The method, boiled down: as §1
The target in experiment [3] is GlcNAc(b1-3)Gal(b1-3)GalNAc. The method, boiled down:
as §1

Experiment [4] deals with GlcNAc(b1-3)Gal(b1-4)GlcNAc(b1-3)Gal(b1-4)GlcNAc(b1-3)Gal(b1-4)GlcNAc(b1-2)Man(a1-3)[GlcNAc(b1-3)Gal(b1-4)GlcNAc(b1-3)Gal(b1-4)GlcNAc(b1-3)Gal(b1-4)GlcNAc(b1-2)Man(a1-6)]Man(b1-4)GlcNAc(b1-4)GlcNAc. The method, boiled down:
as §1

Experiment [5] addresses GlcNAc(b1-3)Gal(b1-4)GlcNAc(b1-3)Gal(b1-4)GlcNAc(b1-3)Gal(b1-4)GlcNAc(b1-2)[GlcNAc(b1-3)Gal(b1-4)GlcNAc(b1-3)Gal(b1-4)GlcNAc(b1-3)Gal(b1-4)GlcNAc(b1-6)]Man(a1-6)[GlcNAc(b1-3)Gal(b1-4)GlcNAc(b1-3)Gal(b1-4)GlcNAc(b1-3)Gal(b1-4)GlcNAc(b1-2)Man(a1-3)]Man(b1-4)GlcNAc(b1-4)[Fuc(a1-6)]GlcNAc. The method, boiled down:
as §1

Another experiment concerns the target GlcNAc(b1-3)Man. The method, boiled down:
as §1

Another experiment addresses GlcNAc(b1-4)GlcNAc. The method, boiled down: as §1
In experiment [6] the target is Kdn(a2-3)Gal(b1-4)[Fuc(a1-3)]GlcNAc. The method, boiled down: as §1
Experiment [7] concerns the target Man(a1-3)[Man(a1-6)]Man(a1-6)[Man(a1-3)]Man(b1-4)GlcNAc(b1-4)GlcNAc. The method, boiled down: as §1
Experiment [8] deals with Neu5Ac(a2-3)Gal(b1-4)GlcNAc(b1-3)Gal(b1-4)GlcNAc. The method, boiled down: as §1
Experiment [9] has as its target Neu5Ac(a2-3)Gal(b1-4)GlcNAc(b1-3)Gal(b1-4)GlcNAc(b1-6)[Gal(b1-3)]GalNAc. The method, boiled down: as §1
Experiment [10] addresses Neu5Ac(a2-6)Gal(b1-4)GlcNAc(b1-2)[Neu5Ac(a2-6)Gal(b1-4)GlcNAc(b1-4)]Man(a1-3)[GlcNAc(b1-4)][Neu5Ac(a2-6)Gal(b1-4)GlcNAc(b1-2)[Neu5Ac(a2-6)Gal(b1-4)GlcNAc(b1-6)]Man(a1-6)]Man(b1-4)GlcNAc(b1-4)GlcNAc. The method, boiled down:
as §1

Experiment [11] concerns the target Neu5Ac(a2-6)Gal(b1-4)GlcNAc(b1-3)Gal(b1-4)GlcNAc(b1-3)[Neu5Ac(a2-6)Gal(b1-4)GlcNAc(b1-3)Gal(b1-4)GlcNAc(b1-6)]GalNAc. The method, boiled down: as §1
The target in experiment [12] is Neu5Ac(a2-6)Gal(b1-4)GlcNAc(b1-6)GalNAc. The method, boiled down:
as §1

The target in experiment [13] is Neu5Ac(a2-6)Gal(b1-4)GlcNAc6S. The method, boiled down:
as §1

For experiment [14], the target named is Neu5Ac(a2-8)Neu5Ac(a2-8)Neu5Ac(a2-3)[GalNAc(b1-4)]Gal(b1-4)Glc. The method, boiled down: as §1
The target in experiment [15] is Neu5Ac(a2-8)Neu5Ac(a2-8)Neu5Ac(a2-8)Neu5Ac(a2-3)[GalNAc(b1-4)]Gal(b1-4)Glc. The method, boiled down: as §1
For experiment [16], the target named is Neu5Ac(a2-8)Neu5Gc(a2-3)Gal(b1-4)GlcNAc. The method, boiled down:
as §1

The entries come from a sample that favours the strongest signals as a whole.

B1: PX14351B-bth-512-36-512 (Bacteroides thetaiotaomicron) (protein)
chain: ASETQQWKTLEDTRSALMGVYGLTRAALADNNTHWICGDLRKGDFTVYKRSDLQAVSDNELNKPYDLLKKVSNWRRFYAVINAASVFMEKAPRTVELDRSYSEQNLKYDIAQVRALRAFAYFYMVRIWGDVPLVTYSYDNGTFPSMPRTDAQTVLSYAKAELLTAIEDLPYQYGTQTNLYYGSYGAQWQGKLFNKLSAYSVLAHICAWQGNYAEAETYSAFIIDHASEINAKYTSIADLTSETGLFYSNASVKGSRILGFNFAHNDNEATQSGHLEQLTLAYPLVQKSYPEIYISKDSLFSIFTNFDDLRFGIIDTIKYSSYYVQNLNEETPVFSKIKIIQDGSAKDNDFGVFGSSIVFTRLEDITLLRAEALCALNRSTEAVSYLNMIRTNRGLREVSFKKDFGNNRESLIAEIFEERRRELMGEGWRWYDLVRRQKLMKDNEAFLRLISSGGIYWPVSEDIITANSQIEQNEFWK
For the molecule B1, the “glycan array binding signal (z-score)” value in experiment [1] is -0.049; in [2], -0.115; in experiment [3], -0.128; in experiment [4] it was -0.068; in experiment [5] it was 0.033; with GlcNAc(b1-3)Man, -0.006. For the same molecule, the “glycan array binding signal (z-score)” value was -0.165 with GlcNAc(b1-4)GlcNAc; -0.287 in experiment [6]; -0.271 in [7]; -0.265 in experiment [8]; 0.652 in experiment [9]; 0.217 in [10]. Besides, the “glycan array binding signal (z-score)” value is -0.33 in experiment [11]; 0.191 in [12]; -0.355 in [13]; -0.362 in [14]; 1.91 in experiment [15]; 4.31 in experiment [16].
